# Screening data as filed in PubChem.
# KB-3-1 cytotox: KB-3-1 parental cell cytotoxicity | Potency, µM (series often up to 46.1 µM), actives largely listed as cytotoxic | KB-3-1 viability, CellTiter-Glo ATP luminescence, 72 h | 400,000 compounds, 1.4% hits; note: % is set by controls: 0 for no effect and ±100 for the full control effect; nearly all actives have a fitted effect of over 60% in size
#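 Using CellTiter-Glo luminescence, growth of non-resistant KB-3-1 adenocarcinoma cells is assessed 72 h after pin-tool compound addition at 37 °C. Normalized responses across the concentration series yield fitted curves.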
# SW480 rerep: DNA re-replication induction in SW480 cells; SW480 DNA re-replication, Hoechst DNA content imaging, 48 h; Potency, µM (top dose mostly 46.1 µM), without a hit: at the highest dose re-replication activation, actives largely listed as activators; 340,000 compounds, 1.8% hits; AID 624297; note: % of control where 0% means no effect; nearly all actives have a fitted effect of over 55% in size
#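 Per well, 250 cells were exposed to pinned compound for 48 hr. Nuclear DNA was visualised with Hoechst (40 min, 37 C) and total object intensity recorded by fluorescence scanning.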
# KB-V1 MDR tox: kills drug-selected multidrug resistant KB-V1 cells. KB-V1 MDR cells viability, CellTiter-Glo, 72 h. Potency, µM (highest dose often 46.1 µM), usual class: cytotoxic. 400,000 compounds, 3.4% hits; note: % is set by controls: 0 for no effect and ±100 for the full control effect; nearly all actives have a fitted effect of over 60% in size
#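 Compound-treated KB-V1 multidrug-resistant cells, 72 h, 37 degrees C; viability by CellTiter-Glo. Fitted qHTS curves give the values.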
# HT1080NT lethal: kills 2HG-producing HT-1080-NT fibrosarcoma cells. 360,000 compounds, 1.6% hits. HT-1080-NT fibrosarcoma viability, CellTiter-Glo ATP luminescence, 48 h. Potency, µM (titrated, usually from 46.1 µM), for inactives: top-dose activity, negative = less viability, usual class: cytotoxic;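 note: NT is the 2HG producing partner of a matched IDH1 knockdown line; 0% = DMSO-treated cells and -100% = media-only wells without cells; nearly all actives have a fitted effect of over 55% in size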
#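 Read-out is CellTiter-Glo luminescence after 10 minutes at room temperature, following 48 hours' compound treatment of HT-1080-NT cells (750 cells/well, RPMI, 5% FBS, 37 degrees C).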
# HT1080 IDH1KD tx: toxicity to HT-1080 IDH1 knockdown cells (counter line). HT-1080 IDH1 knockdown viability, ATP luminescence, 48 h. Potency, µM (titrated, usually from 46.1 µM), without a hit: at the top dose activity, negative = toxicity, hits mostly cytotoxic. 360,000 compounds, 2% hits. AID 686971;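 note: 0% = DMSO wells and -100% = cell-free medium wells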
#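 % activity derives from luminescence (CellTiter-Glo), normalised to DMSO and no-cell wells. HT-1080-IDH1KD cells, 750/well, had 48 h compound exposure at 37 °C.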
# MCF10A rereplic: DNA re-replication induction in MCF 10a cells | MCF 10A DNA re-replication, Hoechst nuclear intensity, 48 h | Potency, µM (doses to about 46.1 µM), inactives show top-dose activity, positive = re-replication, actives largely listed as activators | 350,000 compounds, 2.9% hits | AID 624296; note: % of control where 0% means no effect; nearly all actives have a fitted effect of over 50% in size
# * marks the source's active call; other numbers are inactive results; i = inactive; ? = inconclusive; nt = not tested or not shown; ! = not confirmed by another sample; [ ] = dose if it differs, or a comment. A selection: hits, their analogues and other compounds. The true share with any hit is near 8%. Calls come from the whole dose curve; as a rule, active = well fitted curve in the direction sought with a large enough effect; inconclusive = small, poorly fitted or top-dose-only effect, or another doubt; inactive = no such curve, though single readings can be large; an effect the other way counts as inactive or inconclusive. Potency is the fitted concentration of half-maximal effect.
SMILES,KB-3-1 cytotox,SW480 rerep,KB-V1 MDR tox,HT1080NT lethal,HT1080 IDH1KD tx,MCF10A rereplic
O=C(Nc1sc2c(c1C(=O)O)CCCC2)c1ccccc1Cl,?,16%,i,?,?,-9%
COc1cc2c(C#CCO)c(-c3ccc(C#N)cc3)oc(=O)c2cc1OC,i,-2%,i,20%,-4%,-12%
O=C(Oc1cccc(OC(=O)c2ccco2)c1)c1ccco1,i,-4%,i,-5%,0%,2%
NS(=O)(=O)c1ccc(CCNC(=O)c2ccc(=O)[nH]c2)cc1,i,-2%,i,18%,19%,-1%
COCCN(C(=O)c1ccco1)c1nc(-c2ccc(OC)cc2)cs1,i,nt,?,-2%,1%,nt
COc1ccc(OCCNc2cc(N3CCOCC3)ccc2[N+](=O)[O-])cc1,i,-4%,?,?,?,1%
C=C1C(=O)C23C(O)C1CCC2C12CCCC(C)(COC(C)=O)C1C(O)C3(O)OC2 (configuration not stated),13µM*,?,?,8.2µM*,1.8µM*,0.73µM*
COc1c(Cl)cc(Cl)cc1/C=C/C(=O)c1ccc(NC(=O)c2cccs2)cc1,?,6.5µM*,18µM*,21µM*,?,3.7µM*
CCCCOc1ccccc1C1CC(=O)Nc2cc(OC)c(OC)cc21 (configuration not stated),i,nt,i,nt,nt,nt
CCCc1cnc(Nc2nc(C(N)Cc3ccc(C(F)(F)F)cc3)cs2)nc1 (configuration not stated),?,nt,?,16µM*,?,nt
CC(=O)Nc1ccc(C=CC=Cc2cccc([N+](=O)[O-])c2)cc1,i,?,21µM*,-2%,-30%,?
O=C1CCC(C(=O)OCC(=O)N2N=C3/C(=C\c4ccccc4)CCCC3C2c2ccccc2)N1 (configuration not stated),i,14%,i,-8%,-13%,15%
CSc1ccc(C(=O)C2CCCN(C(=O)c3ccc4c(c3)no[n+]4[O-])C2)cc1 (configuration not stated),i,-3%,?,26%,-7%,18µM*
CCCCC(=O)Nc1cccc(NC(=O)c2ccc(Br)o2)c1,i,1%,12µM*,3%,3%,-1%
COc1ccc(-c2ccc(NC(=O)c3ccco3)cc2)nn1,10µM*,?,?,18µM*,21µM*,-8%
O=S(NCc1ccccc1)C12CC3CC(CC(C3)C1)C2 (configuration not stated),i,1%,i,-1%,0%,-6%
O=C1c2ccccc2C(=O)N1OS(=O)(=O)c1ccc(F)cc1,i,3%,i,-4%,-6%,4%
O=C(COC(=O)CNC(=O)c1ccc([N+](=O)[O-])o1)Nc1ncc(C(F)(F)F)cc1Cl,i,8%,?,-21%,-25%,16µM*
CCOc1ccc(C(=O)NCc2ccncc2)cc1OCC,i,-8%,i,10%,14%,-2%
Cc1ccc(-c2csc3nc(SCC(N)=O)n(Cc4ccccc4)c(=O)c23)cc1,i,nt,21µM*,?,?,?
CCOC(=O)c1sc2nccc(N(C)C)c2c1N=CNOCc1ccccc1,?,?,9.2µM*,-29%,-24%,21µM*
CC(NCc1ccccc1Cl)C(=O)Nc1ccc(S(=O)(=O)N2CCCC2)cc1 (configuration not stated),i,-3%,?,-3%,-3%,11%
Cc1cc(NC(=O)Nc2nnc(N(C)Cc3ccccc3)s2)ccc1Br,i,nt,i,nt,nt,nt
CCOc1ccc2ncc(S(=O)(=O)c3ccccc3)c(N3CCC4(CC3)OCCO4)c2c1,nt,6%,nt,nt,nt,28%
COc1ccc(CN=C2NN=C(c3ccc(Cl)cc3)CS2)cc1,i,-1%,i,18%,24%,-8%
SMILES,KB-3-1 cytotox,SW480 rerep,KB-V1 MDR tox,HT1080NT lethal,HT1080 IDH1KD tx,MCF10A rereplic
Cc1ccc(C(=O)Nc2ccc3c(c2)n(C)c(=O)c(=O)n3C)cc1,i,nt,i,nt,nt,nt
CC(C)N(Cc1nc(-c2ccccc2)no1)C(=O)C(C)(C)C,i,-6%,i,11%,9%,1%
N/C(Cc1ccccc1)=N\OC(=O)c1cccc2ccccc12,?,-321%,i,?,21µM*,15%
C/C(=N\NC(=O)c1ccc(N2CCCC2=O)cc1)c1ccc(O)cc1O,?,9.2µM*,i,-25%,?,8%
NS(=O)(=O)c1ccc(N2N=C(c3ccccc3)CC2c2cccc(Cl)c2)cc1 (configuration not stated),i,3.7µM*,i,?,?,?
Cc1cccc(Cn2c(Cc3ccccc3)nc3ccccc32)c1,i,0%,21µM*!,0%,11%,24%
O=C(c1ccccc1)N1N=C(c2cccs2)CC1c1ccccc1O (configuration not stated),i,-7%,i,-13%,-1%,17%
O=C1Nc2ccccc2OC1CC(=O)N1CCN(c2cccc(C(F)(F)F)c2)CC1 (configuration not stated),i,9%,?,-15%,20µM*,5%
COc1cccc(CCNC(=O)c2c(O)nc3c(C)cccn3c2=O)c1,i,nt,?,nt,nt,nt
Cn1c(SCC(=O)NC2CCCCC2)nnc1-c1ccccc1F,i,9.2µM*,i,1%,12%,-20%
O=C(Nc1ccc(Cl)c(Cl)c1)Nc1ccc(N2CCCC2)c(S(=O)(=O)Nc2ccccc2Cl)c1,5.2µM*,?,23µM*,?,13µM*,?
COCCOC(=O)c1[nH]c2c(c1C)C(=O)CC(c1ccco1)C2 (configuration not stated),1.2µM*,1µM*,1.2µM*,2.3µM*,1.6µM*,8.2µM*
COc1ccc(-c2nnc(SCc3nnc(-c4cccs4)o3)n2CC2CCCO2)cc1 (configuration not stated),i,-1%,4.6µM*,4%,3%,-9%
COc1ccc(/C=C(\C#N)c2nc3ccc(C)cc3[nH]2)cc1Oc1ccc(C(F)(F)F)cc1[N+](=O)[O-],i,?,?,6%,3%,23µM*
Cc1ccc(C)c(S(=O)(=O)N2CCCCC2CCNC(=O)C(=O)NCc2ccccc2)c1 (configuration not stated),26µM*,?,?,?,?,?
CC(C)N(C(=O)[C@H]1C[C@H](CC(=O)NCCCN(C)C)C(=O)N2CCc3c([nH]c4ccc(Cl)cc34)[C@]12C)C(C)C,i,18µM*,i,-20%,?,?
